Shown are actives, neighbours in structure and some others; about 2.6% of the full set was active somewhere.
TCR act – Activators of T cell receptors: qHTS campaign; primary human leukocytes, anti-CD3, IL-2 HTRF, 48 h; AID 504894, 2011; 330,000 tested, under 10 active; Potency, µM (top dose mostly 9.22 µM), hits mostly activators
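TCR engagement came from a-CD3 beads alone, with compounds added to primary human leukocytes for 48 hr. Secreted IL-2 bridged europium cryptate- and d2-labelled anti-IL-2 antibodies, giving FRET emission at 665nm after 320nm excitation.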
A549 tox-1 – Nrf2 qHTS screen for inhibitors: counterscreen for cytotoxicity. A549 ARE-Fluc cells, CellTiter-Fluor viability, 18-24 h. Potency, µM (doses to about 46 µM), usual class: inhibitors. 0.16% of 390,000 active. AID 504648, 2011
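A549 ARE-Fluc cells in 5% FBS OPTI-MEM, 5000 cells/well, rested 2 h then exposed to compounds in concentration-response for 18-24 h at 37 °C. Viability by CellTiter-Fluor fluorescence (Ex 405/Em 525) after 30 min; luciferase luminescence (BugLite, 15 min, RT) read afterwards.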
Nrf2 inh – Nrf2 qHTS screen for inhibitors. A549 ARE-Fluc reporter, luciferase luminescence, 18-24 h. Potency, µM (top dose mostly 46 µM), most hits filed as inhibitors. 2.1% of 360,000 active. AID 504444, 2011; note: nearly all actives have a fitted effect of over 60% in size
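A549 ARE_Fluc cells (5000/well, 5% FBS OPTI-MEM) pre-incubated 2 h, then treated with compounds 18-24 h at 37C/5% CO2 in concentration-response. CellTiter-Fluor viability read first; BugLite luciferase luminescence after 15 min at room temperature gives Nrf2 activity.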
CCT chaperon mod – High-Throughput Screening for Modulators of Cytosolic Chaperonin Activity. purified chaperonin ATPase assay, HTRF ADP detection, 30 min. activity change, % (concentration not given with the values), hits read low. 0.3% of 360,000 active. AID 651819, 2012; in the data active = activity change below about -30%
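Nucleotide hydrolysis assay: TRiC at 20–40 nM final (set by batch activity) with 10 uM ATP, 30 min at 37 °C, in presence of 76 uM compound. Detection by competitive ADP HTRF, 30 min ambient.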
Nrf2 ARE act – qHTS of Nrf2 Activators | AREc32 ARE-luciferase reporter (MCF7-derived line), luminescence, 24 h | 0.31% of 410,000 active | Potency, µM (titrated, usually from 46.1 µM), most hits filed as activators; note: nearly all actives have a fitted effect of over 65% in size
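Reporter line AREc32 (ARE-Fluc), seeded overnight in OPTI-MEM with 5% FBS; compound pin-transferred, 24 hr at 37 deg C, 5% CO2; luminescent read-out.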
A-T KAP1 phos – qHTS Assay for Identifying a Potential Treatment of Ataxia-Telangiectasia. 0.19% of 320,000 active. AID 485349, 2010. Potency, µM (titrated, usually from 57.5 µM), actives largely listed as activators. F2112 A-T fibroblasts, KAP-1 phosphorylation AlphaLISA; neocarzinostatin DNA damage 30 min before lysis; note: nearly all actives have a fitted effect of over 45% in size
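hTERT-immortalized A-T patient fibroblasts (F2112), 500 cells/well in OPTI-MEM, 1% FBS, got compounds for 60 min, then NCS for 30 min at 37C. Lysates were then assayed for phospho-KAP-1 by AlphaLISA (anti-pKAP1 donor, anti-KAP1 acceptor beads), 6 hr at 25C.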
FLuc enzyme inh – Nrf2 qHTS screen for inhibitors: Purified Fluc Biochemical Counterscreen for Hit Validation | shares compounds with Nrf2 inh | purified firefly luciferase, luminescence inhibition | Potency, µM (series often up to 57.5 µM), hits mostly inhibitors | 4% of 1,400 active | AID 720522, 2013; note: nearly all actives have a fitted effect of over 65% in size
Target sequence (P08659 whole entry, looked up): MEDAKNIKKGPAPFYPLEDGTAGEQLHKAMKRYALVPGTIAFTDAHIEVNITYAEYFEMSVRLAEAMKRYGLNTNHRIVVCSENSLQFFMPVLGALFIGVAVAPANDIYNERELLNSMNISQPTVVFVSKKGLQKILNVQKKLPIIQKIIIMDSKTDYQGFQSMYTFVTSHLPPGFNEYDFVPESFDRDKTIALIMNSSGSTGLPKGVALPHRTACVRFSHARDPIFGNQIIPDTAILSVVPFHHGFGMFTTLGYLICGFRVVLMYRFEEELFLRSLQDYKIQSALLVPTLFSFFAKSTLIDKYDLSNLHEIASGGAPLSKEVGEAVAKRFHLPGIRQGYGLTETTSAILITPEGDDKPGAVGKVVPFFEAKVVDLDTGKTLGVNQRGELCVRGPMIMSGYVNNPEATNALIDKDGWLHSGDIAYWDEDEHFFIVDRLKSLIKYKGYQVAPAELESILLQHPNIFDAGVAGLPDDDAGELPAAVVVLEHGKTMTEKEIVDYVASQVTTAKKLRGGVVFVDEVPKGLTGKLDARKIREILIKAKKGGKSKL
A549 tox-2 – Nrf2 qHTS screen for inhibitors: A549 ARE-Fluc Cytotoxicity Counterscreen for Hit Validation | Potency, µM (titrated, usually from 46.1 µM), usual class: inhibitors | AID 720523, 2013 | 2% of 1,400 active | shares compounds with Nrf2 inh | A549 ARE-Fluc cells, cytotoxicity counterscreen;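 note: cells exposed to compounds for 18 to 24 hours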
ARE-Fluc inh – Nrf2 qHTS screen for inhibitors: Nrf2 A549 ARE-Fluc Confirmation Assay for Hit Validation. shares compounds with Nrf2 inh. A549 ARE-firefly luciferase reporter, luminescence. Potency, µM (doses to about 46.1 µM), hits mostly inhibitors. 74% of 1,400 active. AID 720524, 2013; note: nearly all actives have a fitted effect of over 65% in size
Hits are given with their value; 0 = inactive; ? = inconclusive; - = not tested or not shown. Unless noted, calls come from the whole dose curve; as a rule, active = well fitted curve in the direction sought with a large enough effect; inconclusive = small, poorly fitted or top-dose-only effect, or another doubt; inactive = no such curve, though single readings can be large; an effect the other way counts as inactive or inconclusive.

SMILES	TCR act	A549 tox-1	Nrf2 inh	CCT chaperon mod	Nrf2 ARE act	A-T KAP1 phos	FLuc enzyme inh	A549 tox-2	ARE-Fluc inh
O=C(/C=C/c1cccs1)NC(=S)Nc1ccc(S(=O)(=O)Nc2ccccc2C(F)(F)F)cc1	0	0	8.2µM	0	0	0	0	0	0
Cc1cc(C(=O)c2ccccc2)cc(C)c1O	0	0	0	0	0	-	-	-	-
Cc1nn(CCCC(=O)Nc2cccc(F)c2)c(=O)c2c1sc1ccccc12	-	0	2.6µM	-	0	-	-	-	-
Cc1ccc(C(c2c(O)cc(C)n(Cc3ccco3)c2=O)N2CCC(C)CC2)cc1 (stereo not given)	-	0	-	-	0	-	-	-	-
CC(C)CCOc1cccc(OCC(=O)Nc2ccncc2)c1	0	0	9.2µM	0	0	0	0	0	3.66µM
c1ccc(CC2CCN(c3ncnc4sccc34)CC2)cc1	0	0	5.2µM	0	0	0	0	0	3.7µM
CC12CCC(=O)C=C1C(F)CC1C2C(O)CC2(C)C1CCC2(O)C(=O)CO (stereo not given)	0	0	0.058µM	0	0	-	0	0	0.058µM
COc1ccccc1/C=C/C(=O)c1ccccc1	0	0	?	0	?	0	-	-	-
CC(C)c1ccccc1-n1c(SCC(=O)N2CCc3ccccc3C2)nc2ccccc2c1=O	0	0	8.2µM	0	0	0	0	?	16µM
O=C(Nc1ccc(S(=O)(=O)Nc2nccs2)cc1)c1ccc(F)c(S(=O)(=O)N2CCOCC2)c1	0	0	0	0	0	0	-	-	-
COC(=O)c1c(C)oc2ccc(N(C(=O)c3ccncc3)S(=O)(=O)c3cc(C)c(C)cc3C)cc12	-	0	9.2µM	-	0	-	0	0	10.3µM
NC(=O)c1ccccc1OCC(=O)N1CCC(Cc2ccccc2)CC1	0	0	5.2µM	0	0	0	0	0	8.2µM
CC1CCCC(NC(=O)C2CCC(CNc3c(N4CCCCC4)c(=O)c3=O)CC2)C1C (stereo not given)	0	0	0	0	0	0	-	-	-
CC(=O)Nc1ccc(S(=O)(=O)NCCSCc2cccc(Cl)c2)cc1	0	0	0	0	0	0	-	-	-
Cc1cccc(N(Cc2ccccc2)C(=O)c2cccc(S(=O)(=O)N3CC(C)OC(C)C3)c2)c1 (stereo not given)	0	0	?	0	0	0	-	-	-
CN(C)CCN1C(=O)c2cccc3cc([N+](=O)[O-])cc(c23)C1=O	0	8.2µM	1.64µM	0	0	-	0	?	2.59µM
Cc1ccc(C(c2nnnn2Cc2ccccc2)N2CCN(Cc3ccncc3)CC2)cc1 (stereo not given)	-	0	0	-	-	-	-	-	-
CCCCCCCCCCCCCCCC(=O)Nc1ccn(C2OC(CO)C(O)C2O)c(=O)n1 (stereo not given)	0	0	?	0	0	-	0	0	0.82µM
CC(C)(C)c1ccc(-c2noc(CCC(N)=O)n2)cc1	0	0	0.13µM	0	0	0	3.01µM	0	0.164µM
C(=N\Nc1nc(N2CCOCC2)nc(N2CCOCC2)n1)/c1ccco1	-	-	-	-	-	0	-	-	-
COC(=O)c1cc(NC(=O)CCc2c(C)nc3cc(-c4ccccc4)nn3c2C)cc(C(=O)OC)c1	-	0	0	-	0	-	-	-	-
CCc1ccc(CNC(=O)CSc2c3c(nc4ccc(Cl)cc24)CCCC3)cc1	-	0	0	-	0	-	-	-	-
COc1ccc(C(=O)O)cc1S(=O)(=O)Nc1ccc(Oc2ccccc2)cc1	0	0	0	0	0	0	-	-	-
Cc1c(Cl)cccc1NC(=O)CSc1nc2ncc(Cl)cc2[nH]1	0	0	0	0	0	0	-	-	-
CC(=O)NC1CCCc2c1cnn2-c1ccc(C(C)(C)C)cc1 (stereo not given)	0	0	0	0	0	0	-	-	-
SMILES	TCR act	A549 tox-1	Nrf2 inh	CCT chaperon mod	Nrf2 ARE act	A-T KAP1 phos	FLuc enzyme inh	A549 tox-2	ARE-Fluc inh
Oc1ccccc1C(Nc1nccs1)c1ccc2cccnc2c1O (stereo not given)	0	?	5.8µM	0	0	0	0	0	13µM
CCN1/C(=C/c2cc[n+](C)cc2)C=Cc2cc(C)ccc21	0	?	3.7µM	0	0	0	0	10µM	1.3µM
Cc1ccc(-c2noc(C3CCN(S(=O)(=O)c4ccc5c(c4)OCCO5)CC3)n2)o1	0	0	6.5µM	0	0	0	0	0	12µM
O=C(Nc1ccccc1F)C(=O)Nc1cccc2ccccc12	-	0	?	0	0	0	-	-	-
COc1ccccc1N1CCN(C(=O)C2CCCN(S(=O)(=O)c3ccc(C)cc3)C2)CC1 (stereo not given)	0	0	?	0	0	0	-	-	-
Cc1ccc(OC(C)c2nnc(N)s2)cc1Cl (stereo not given)	0	0	16µM	0	0	0	-	-	-
CCNc1nc(Oc2ccc(OC)cc2)cc(C(F)(F)F)n1	0	0	?	0	0	0	-	-	-
CCOC(=O)c1cc(C)n(CC2CCC(C(=O)Nc3ccc(OC)cc3)CC2)c1C (stereo not given)	-	0	?	-	0	-	-	-	-
OCC[n+]1ccc(/C=C/c2c[nH]c3ccccc23)cc1	0	?	6.51µM	0	0	0	0	?	8.2µM
COc1ccc(OCC(O)Cn2c(NCCO)nc3c2c(=O)n(C)c(=O)n3C)cc1 (stereo not given)	-	0	7.3µM	-	0	-	0	0	12µM
Cc1ccc(-c2nc3cc(NC(=O)C(C)C)ccc3o2)cc1	0	0	?	0	0	0	-	-	-
O=C(c1ccc(Cl)cc1Cl)N1CCN(c2ccccn2)CC1	0	0	0	-33.0	0	0	-	-	-
COc1ccc(NS(=O)(=O)c2cn(C)cn2)c(OC)c1	0	0	?	0	0	0	-	-	-
O=C(CSc1c2c(nc3ccc(Cl)cc13)CCCC2)N1CCN(c2ccc(Cl)cc2)CC1	-	?	2.91µM	-	0	-	0	?	20.6µM
COc1ccc(CCNC(=O)C(C)n2nc(C)c3c(C)n(-c4ccc(C)cc4)nc3c2=O)c(OC)c1 (stereo not given)	0	?	5.8µM	0	0	0	0	0	5.8µM

High-throughput results (PubChem)
